# The supplement of paper PMC3334620
# Over roughly 33,000 sequences, “E-score (-0.5 to 0.5)” has its median near -0.012; the highest 2% begin near 0.27. Many of the other results were omitted from the sample, so the highest values are more common in it than they were.
# Target: T1, Vhr1 (UniProt P40522)
# T1 sequence: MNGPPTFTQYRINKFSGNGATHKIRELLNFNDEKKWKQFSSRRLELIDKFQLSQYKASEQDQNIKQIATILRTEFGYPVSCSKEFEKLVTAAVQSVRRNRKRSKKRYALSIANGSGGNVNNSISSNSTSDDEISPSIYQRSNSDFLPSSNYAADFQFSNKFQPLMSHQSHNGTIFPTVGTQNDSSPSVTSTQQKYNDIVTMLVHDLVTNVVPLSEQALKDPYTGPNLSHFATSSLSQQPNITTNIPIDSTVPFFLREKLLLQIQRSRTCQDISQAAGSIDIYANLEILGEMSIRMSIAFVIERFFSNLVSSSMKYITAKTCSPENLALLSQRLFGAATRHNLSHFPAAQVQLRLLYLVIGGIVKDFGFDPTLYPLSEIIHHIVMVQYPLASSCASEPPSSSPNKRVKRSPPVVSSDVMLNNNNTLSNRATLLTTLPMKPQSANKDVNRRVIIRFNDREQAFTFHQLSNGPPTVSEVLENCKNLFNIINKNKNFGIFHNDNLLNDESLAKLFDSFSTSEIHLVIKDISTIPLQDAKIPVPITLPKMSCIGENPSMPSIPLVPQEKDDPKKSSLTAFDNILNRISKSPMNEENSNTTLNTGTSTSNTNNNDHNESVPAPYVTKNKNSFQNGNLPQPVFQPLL
# Assay: PBM E-score (8-mer binding enrichment) (E-score (-0.5 to 0.5)); higher = stronger / more preferred TF binding
# Settings: protein concentration: 200 nM; construct: GST-full length
# Summary of the method: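 Yeast transcription factors, full-length or as DNA-binding domains, were expressed with a GST tag using PURExpress in vitro transcription/translation. At about 100-200 nM they were applied to universal all-10-mer Agilent arrays, double-stranded by primer extension on fresh or once-stripped slides. Fluorescent anti-GST detected bound protein, and masliner normalised the scans. E-scores for ungapped eight-base words, pooled with reverse complements, came from the Universal PBM Analysis Suite.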
row,Sequence,PBM E-score
1,CATGTCTA,0.0965
2,GCTGTCCC,-0.206
3,CATGGGAC,0.02
4,ATGCTCAG,0.141
5,CTAGTATA,0.0509
6,ATATGGAA,0.178
7,CGTCTCCA,0.149
8,ATCCAGGG,-0.0888
9,CCATAGTC,0.225
10,ACGGTAAC,0.0764
11,AGTAGTAA,0.0586
12,AGTCGACT,0.33
13,CTCGACTA,0.163
14,CCATATGA,0.176
15,CAGGGGCC,-0.184
16,CCGTCACC,-0.114
17,AGATGGGG,-0.00259
18,ACGTATCC,-0.194
19,AATTGACT,0.149
20,GAGTAACA,0.286
21,CTGACTCC,0.47
22,CCTGACTA,0.391

row,Sequence,PBM E-score
1,TTGGTAAA,-0.12
2,CACTACCA,0.208
3,GGAATCAC,0.388
4,ACTTATAT,0.199
5,ATTCACTG,-0.0337
6,ATATTATA,0.058
7,CTCACCTA,0.103
8,AATATCAA,0.0811
9,CCAGTCAG,0.0854
10,CAAACAGG,0.0517
11,AAATGGAC,-0.0108
12,CGTGGTGA,-0.158
13,AGAATCAG,0.283
14,CATGTTGC,0.0935
15,CAGGAGTC,0.373
16,AGTGTGAC,0.209
17,TCGAGTCA,0.399
18,CGCCACGA,-0.0781
19,CCCGTCGG,0.065
20,AGTCTGAC,0.148
21,GACGAGAC,-0.0155
22,CTGATCGA,0.0718

row,Sequence,PBM E-score
1,CACAGACC,0.307
2,TAAGTACA,-0.0281
3,AGAAATCT,-0.217
4,CCTCCGAC,-0.0621
5,AGACTCAC,0.399
6,GATTTCCA,0.0482
7,ATGGTTCA,0.366
8,CACTCATA,0.179
9,GATCAGGC,-0.00147
10,CCCCATGC,-0.0398
11,ACGAGTCC,0.0781
12,ATGCATGG,0.28
13,ACATTGAC,0.0886
14,ACTACAAT,0.277
15,ACCCGCGA,0.144
16,ATGCTCAA,-0.0744
17,ATGGGTGA,0.322
18,GCCATAGC,-0.0742
19,TAGCCTGA,0.0109
20,CCGGACTC,0.303
21,TAGACTCA,0.221
22,ACCATTAT,0.169

row,Sequence,PBM E-score
1,CTTGGCCA,-0.0546
2,CTTAAGTA,-0.199
3,CATCATAC,0.216
4,CAGTCACC,0.307
5,CCTCATGC,0.0272
6,GGCAAGCA,-0.224
7,AACACACT,0.205
8,AAGCCACT,-0.0197
9,AGAATCAT,0.323
10,CGAGTCCA,-0.0942
11,GTGAGCCA,0.355
12,ACTTGCTC,-0.057
13,CGTGAGTA,0.21
14,ATGGAGTG,-0.0367
15,CAGGACAC,0.135
16,ATGTGTGA,0.29
17,GATGAATC,0.249
18,AATGTGGT,0.115
19,ATTCACCC,0.135
20,ATAGGGTC,0.197
